D1 antagonist: blocks dopamine activation of the human D1 receptor | HEK293 TREx D1 cells, calcium flux, dopamine EC80; active compounds read low | activity change, negative = inhibition, % at 10 µM | 3.2% of 360,000 active | AID 504652; in the data active = activity change below about -30%; note: % is set by controls: 0 for no effect and ±100 for the full control effect
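Using tetracycline-induced force-coupled D1 Hek293 cells and a calcium dye, signals were followed for 180 s after compound, then for 180 s after EC80 dopamine, to detect inhibitors.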
D1 potentiator: enhances dopamine response at the human D1 receptor; P21728; HEK293 TREx D1 cells, calcium flux, dopamine EC20 potentiation; potentiation, % at 10 µM; 0.036% of 360,000 active; in the data active = potentiation above about 30%; note: 0% is about no effect
TRHR agonist: TRH receptor (human) agonism; 0.18% of 360,000 active; P34981; TRHR cells, calcium flux fluo-8, FDSS agonist mode; activation, % at 2 µM; note: 0% is about no effect
Target sequence (P34981 whole entry, looked up): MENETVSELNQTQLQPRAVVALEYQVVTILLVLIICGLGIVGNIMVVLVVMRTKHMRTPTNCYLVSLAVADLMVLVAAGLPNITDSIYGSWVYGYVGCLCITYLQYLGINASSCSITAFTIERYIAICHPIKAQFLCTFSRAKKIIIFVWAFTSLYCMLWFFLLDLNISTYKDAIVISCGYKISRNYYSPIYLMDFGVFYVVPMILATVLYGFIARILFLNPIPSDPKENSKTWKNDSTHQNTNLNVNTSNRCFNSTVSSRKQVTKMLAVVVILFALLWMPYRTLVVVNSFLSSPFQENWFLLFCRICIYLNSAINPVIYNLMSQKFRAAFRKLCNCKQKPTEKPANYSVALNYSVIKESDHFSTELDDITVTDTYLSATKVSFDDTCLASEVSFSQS
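Read-out: compound-evoked intracellular calcium rise in TRHR cells, fluo-8 dye, kinetic FDSS fluorescence at 1 s/cycle following a 10-cycle baseline. Cells cultured overnight before dye loading (30 min–1.5 h, RT).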
TRHR PAM: allosterically enhances the human TRH receptor | enhancement, % at 2 µM | 0.66% of 360,000 active | P34981 | TRHR cells, fluo-8 calcium fluorescence, EC20 TRH enhancement; in the data active = enhancement above about 30%; note: 0% is about no effect
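Enhancer read-out: after compound pinning and an initial kinetic agonist-mode read, an EC20 of TRH (10 nM final) was injected and fluo-8 calcium signal (Ex 480/Em 530) followed at 1 s/cycle for 100 cycles in TRHR-expressing cells.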
D1 agonist: human D1 receptor agonism. P21728. HEK293 T-REx D1 cells, calcium flux, agonist mode. activation, % at 2 µM. 1% of 360,000 active; note: 0% is about no effect
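Tetracycline-induced HEK293 TREx D1 cells, force-coupled to calcium signalling, were dye-loaded with a no-wash calcium kit. Compound was pin-added after a 10 s baseline. Fluorescence was read kinetically at 1 cycle/s for 180 s, with calcium rises flagged as agonism.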
Active calls of the source: *; . = not tested or not shown. Rows were chosen to be rich in hits. Some 4.6% of all compounds tested hit in one or more screens of this group. Cut-off read from the data, not from the text of the source, unless noted: active = activation above about 30%; inactive = the rest.

SMILES	D1 antagonist	D1 potentiator	TRHR agonist	TRHR PAM	D1 agonist
Oc1c(C=Nc2cccc3cccnc23)sc2ccccc12	-24	0	50*	9	158*
COc1ccc(-c2nc3cc(NC(=O)c4ccc(C)cc4)ccc3o2)cc1Cl	-14	-2	1	-9	0
COc1cc(C(=O)NCCc2cn3ccccc3n2)cc(OC)c1OC	6	-12	0	30*	3
CCc1ccc2c(CN(C)Cc3ccccc3OC)cc(=O)oc2c1	-31*	-6	-1	0	3
COc1ccc(CNC(=O)c2ccc(NC(=O)N3CCSc4ncccc43)cc2)cc1OC	-5	1	0	2	1
COc1ccc(/C=C/C(=O)OCC(=O)Nc2cc(C(N)=O)cc(C(N)=O)c2)cc1	-11	-3	0	-6	1
COC(=O)C1=C(CS(=O)(=O)c2cc(Cl)ccc2OC)NC(=O)NC1c1ccccc1 (stereo unspecified)	6	-2	0	-2	-1
O=C(NC1CC(=O)N(c2ccc(Cl)cc2)C1)C(=O)c1c[nH]c2ccccc12 (stereo unspecified)	.	-2	0	4	0
O=C(NCc1ccncc1)c1cc(F)c(F)cc1Cl	-40*	-4	0	-2	0
COc1ccccc1S(=O)(=O)Cc1ccc(C(=O)NCc2ccc(Cl)cc2)o1	8	0	0	-3	2
CCOC(=O)c1c(C)[nH]c(C)c1S(=O)(=O)NCC(=O)Nc1ccc(CC)cc1	-35*	-6	0	11	6
CCOC(=O)c1c(C)oc2nc(C)nc(NCc3cccc(OC)c3)c12	0	2	0	11	0
CCOC(=O)c1ccc(-n2c(CCC(=O)O)ccc2-c2ccc(Br)cc2)cc1	-31*	-3	0	1	4
O=C(NNC(=S)NC(=O)C12CC3CC(CC(C3)C1)C2)c1ccncc1	0	-5	36*	6	136*
Cc1ccc2nsnc2c1NS(=O)(=O)c1c(C)ccc2nsnc12	0	2	-1	-6	0
Cc1cc(N)n2nc(-c3ccccc3)cc2n1	-41*	-8	0	3	1
COc1ccc(S(N)(=O)=O)cc1C(=O)NCCCN1CCN(c2ccc(C)cc2)CC1	-42*	-20	0	-3	3
Nc1c(C(=O)N/N=C/c2cccnc2)oc2nc(-c3ccco3)cc(-c3ccco3)c12	-31*	-3	3	-12	4
COc1cccc(CN(C(=O)c2ccccc2)C2CCS(=O)(=O)C2)c1 (stereo unspecified)	-35*	-11	0	-7	1
Cc1sc2ncn(CC(=O)NCC3COc4ccccc4O3)c(=O)c2c1S(=O)(=O)N1CCCCC1 (stereo unspecified)	-37*	2	-1	-11	2
O=C(Nc1ccc(OCc2cc(=O)n3ccccc3n2)cc1)c1ccccc1Cl	-20	-1	0	-4	1
CCN1C(=O)/C(=C\N2CCCCCC2)SC1=S	8	-4	-1	-15	5
CCOc1nc(Nc2cc(Cl)ccc2OC)nc(OCC)n1	-2	-4	1	2	0
CCCCS(=O)(=O)CC(O)CSc1nc(-c2ccc(C)cc2)cc(-c2ccccc2)c1C#N (stereo unspecified)	2	0	0	-1	5
Cc1ccc(-c2c(C#N)c(N)nc3c2CCCC3)o1	24	0	0	4	39*
SMILES	D1 antagonist	D1 potentiator	TRHR agonist	TRHR PAM	D1 agonist
O=c1cc(CN2CCN(S(=O)(=O)c3ccc(Cl)cc3)CC2)nc2sc(-c3ccccc3F)nn12	-37*	-3	0	-3	-1
Cc1cc(NC(=O)c2cccs2)cc(-c2nc3cc(Cl)ccc3o2)c1O	3	-3	0	-3	1
CCOC(=O)C1=NN(C(=O)c2ccc(OC)cc2)C(O)(c2ccc(Cl)cc2)C1 (stereo unspecified)	-27	-4	14	-2	128*
COc1cc([N+](=O)[O-])ccc1NC(=O)NCC1CCN(Cc2ccc(Cl)cc2)CC1	-33*	-10	3	16	31*
COC(CN(C)C(=O)c1cn(C)c2ccc(S(=O)(=O)N(C)C3CCCCC3)cc2c1=O)OC	-1	-5	0	31*	1
O=C(c1ccco1)N(Cc1ccc([N+](=O)[O-])cc1)c1ccc(Br)cc1	0	-2	0	1	-1
Cc1cccc(C)c1NC(=O)CN(C)C(=O)c1ccccc1OCc1ccc(F)cc1	16	4	0	-4	0
